# Hits are enriched below; roughly 2.8% of the tested compounds scored in any of these assays.
# PI5P4Ka inh: inhibitors of human PI5P4K alpha. actives 1.2% (n = 330,000). PI5P4Kalpha enzyme, ADP-Glo luminescence, 60 min; stronger effect = lower value. AID 652105. P48426. max response, %; active means max response of -50% or lower; inconclusive means between -30% and -50%; inactive means -30% or higher; further: value at the top dose of about 77 µM; on the % scale 0 is the no-effect control and ±100 the full control effect
# Target sequence (P48426 whole entry, looked up): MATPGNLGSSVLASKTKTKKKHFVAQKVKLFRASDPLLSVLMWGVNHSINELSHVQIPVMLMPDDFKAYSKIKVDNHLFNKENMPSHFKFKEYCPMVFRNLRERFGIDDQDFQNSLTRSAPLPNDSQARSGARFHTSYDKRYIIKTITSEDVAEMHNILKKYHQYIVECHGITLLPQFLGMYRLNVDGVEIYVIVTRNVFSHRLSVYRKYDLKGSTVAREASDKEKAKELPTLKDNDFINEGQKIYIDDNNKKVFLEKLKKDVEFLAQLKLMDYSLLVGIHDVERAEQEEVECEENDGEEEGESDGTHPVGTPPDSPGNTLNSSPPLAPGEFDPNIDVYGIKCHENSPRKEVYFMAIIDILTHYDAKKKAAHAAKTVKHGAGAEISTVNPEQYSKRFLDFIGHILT
#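 PI5P4Kalpha ADP-Glo assay; 5 microM ATP final; 60 min RT reaction; HEPES pH 7.4/EGTA/CHAPS, 5% DMSO; controls lacking substrate or enzyme; luminescent end-point.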
# Pol eta inh: inhibitors of human DNA polymerase eta. actives 1.2% (n = 390,000). recombinant Pol eta, fluorescent DNA replication assay. Q9Y253. Potency, µM (doses to about 114 µM), for the others: top-dose activity change, negative = inhibition, most hits filed as inhibitors; further: potency means the concentration at half of the fitted maximal effect; on the % scale 0 is the no-effect control and ±100 the full control effect
#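 Pol eta at 10 nM preincubated with compounds 15 min at room temperature; reaction started with fluorescent substrate (50 nM final) and read kinetically at 0 and 10 min.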
# Pol beta inh: blocks human DNA polymerase beta activity | P06746 | Pol beta primer extension/strand displacement, fluorescence kinetic | Potency, µM (series often up to 114 µM), inactives show at the top dose activity change, negative = inhibition, hits mostly inhibitors | actives 1.3% (n = 340,000); further: potency means the concentration at half of the fitted maximal effect; on the % scale 0 is the no-effect control and ±100 the full control effect
#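 Values derive from four-parameter Hill fits of normalized kinetic data: reads at 0 and 10 min following addition of 50 nM substrate to 10 nM Pol beta preincubated 15 min with compound.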
# Pol kappa inh: DNA polymerase kappa (human) inhibition. Q9UBT6. purified Pol kappa, fluorescent DNA synthesis assay, 10 min. Potency, µM (series often up to 107 µM), for the others: at the highest dose activity, negative = inhibition, most hits filed as inhibitors. actives 0.53% (n = 400,000). AID 588579; further: potency means the concentration at half of the fitted maximal effect; on the % scale 0 is the no-effect control and ±100 the full control effect
#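 Here, compound and 10 nM enzyme are combined for 15 min at room temperature; adding 50 nM substrate (final) starts DNA synthesis, tracked by fluorescence at 0 and 10 min against buffer-only wells.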
# WRN inhibitor: blocks human WRN helicase; Q14191; WRN helicase unwinding, fluorescent forked duplex, kinetic; Potency, µM (highest dose often 114 µM), for the others: top-dose activity change, negative = inhibition, most hits filed as inhibitors; actives 0.46% (n = 360,000); AID 651768; further: potency means the concentration at half of the fitted maximal effect; on the % scale 0 is the no-effect control and ±100 the full control effect; nearly all actives have a fitted effect of over 55% in size
#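 WRN at 20 nM final was preincubated with compound for 15 min at room temperature; reaction started with 100 nM forked duplex oligonucleotide carrying fluorophore and quencher plus 2 mM ATP (final). Unwinding followed kinetically by red fluorescence (ex 525/em 598 nm).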
# Pol iota inh: DNA polymerase iota (human) inhibition; actives 1% (n = 390,000); Pol iota fluorescent replication assay, 10 min; Potency, µM (highest dose often 115 µM), without a hit: top-dose activity, negative = inhibition, actives largely listed as inhibitors; Q9UNA4; further: potency means the concentration at half of the fitted maximal effect
#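 Pol iota at 10 nM preincubated 15 min with compounds at room temperature; reaction started with fluorescent substrate, 50 nM final. Fluorescence read kinetically at 0 and 10 min; buffer-only wells as negative control.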
# An asterisk follows results filed as active; u = inconclusive; x = no result shown; [ ] = another dose, or the depositor's remark. Unless noted, the call rests on the fitted dose curve; in most records, active means well fitted curve in the direction sought with a large enough effect; inconclusive means small, poorly fitted or top-dose-only effect, or another doubt; inactive means no such curve, though single readings can be large; an effect the other way counts as inactive or inconclusive.
SMILES,PI5P4Ka inh,Pol eta inh,Pol beta inh,Pol kappa inh,WRN inhibitor,Pol iota inh
COc1ccc(/C(C)=N/NC(=O)CNC(=O)/C=C\c2ccccc2OC)c(OC)c1,-0.1,-19.5%,37.9%,-5.1%,-0.5%,44.9%
Cc1ccc(-n2c(O)c(/C=N/Nc3ccc(S(=O)(=O)N4CCOCC4)cc3[N+](=O)[O-])c3ccccc3c2=O)c(C)c1,u,44.7µM*,79.4µM*,-16.1%,-34.7%[57.1 µM],u
c1ccc(Nc2c(-c3ccco3)nc3ccccn23)cc1,-8.4,-7.4%,2.9%,-5.2%,1.1%,45.7%
O=C(Cn1sc2ccccc2c1=O)Nc1ccccc1,-81.7*,-8.2%,x,x,9.5%,x
Cc1ccc(/C=C/c2nc3ccccc3[nH]2)o1,-66.0*,-16.3%,-5.0%,-26.0%,-18.2%,96.4%
COc1ccc(Cl)cc1NC(=O)C1Cc2ccccc2CN1S(C)(=O)=O (centres undefined),u,u,u,-34.5%,2.3%[11.6 µM],56.2µM*
Cn1cccc1/C=C1\SC(=O)N(CC(=O)Nc2ccc(Cl)cc2)C1=O,x,-10.0%,-0.2%,-6.1%,1.3%,29.2%
Cc1ccc(Cl)cc1N1CCN(C(=O)CSc2ccsc2[N+](=O)[O-])CC1,u,22.4µM*,20µM*,-32.7%,-23.2%,u
Cc1ccc(C(C)C)c(OCCSc2nc(-c3ccccc3F)nc3cc(=O)[nH]n23)c1,x,u,15.8µM*,-11.4%,x,u
CN1CCC(C)(C(=O)Nc2ccc3c(c2)OCCO3)C1 (centres undefined),-0.4,x,x,x,1.5%,x
CCS(=O)(=O)c1nc(S(=O)(=O)c2ccc(C)cc2)c(N2CCCCCC2)s1,11.5,-16.7%,x,x,-4.9%,x
Cc1nnc(N2CCC(C(=O)NCCc3ccccc3)CC2)c2nn(-c3ccc(Cl)cc3)c(C)c12,x,-6.2%,-11.5%,1.2%,x,-10.3%
COc1ccc(/C=c2\sc3nc(=O)c(C)nn3c2=O)c(OC)c1,-1.6,15.3%,-8.1%,-12.0%,1.1%,0.6%
Cc1cccc(NC(=O)CSc2nc3c(oc4ccccc43)c(=O)n2C(C)C)c1,x,-20.0%,15.6%,-4.2%,x,2.8%
COc1ccc(NC(=O)c2oc3ccccc3c2NC(=O)Cc2coc3c(C)c(C)ccc23)cc1,x,-13.7%,3.6%,16.5%,x,23.3%
CC(NC(=O)COC(=O)/C=C/c1ccc2c(c1)OCO2)c1ccccc1 (centres undefined),4.5,0.5%,x,-15.0%,4.0%,3.0%
COc1ccc(OC)c(-c2csc(NC(=O)COC(=O)c3ccc(NC(=O)CC#N)cc3)n2)c1,-61.3*,20µM*,x,50.1µM*,u,28.2µM*
C=CCNc1nc(C(=O)OCC(=O)Nc2ccc(S(N)(=O)=O)cc2)cs1,u,56.2µM*,x,-27.1%,-18.0%,28.2µM*
COc1ccc(-c2nc3cccc(C)n3c2Nc2ccc(C)cc2)cc1,x,x,x,-9.0%,x,-6.0%
COc1cc(OC)c2c(C)c(CC(=O)NCc3ccccc3OC)c(=O)oc2c1,x,28.2µM*,-10.8%,-4.8%,x,3.0%
CSc1ccc(/C=N/NC(=O)c2ccc(C)c(C)c2)cc1,-6.7,u,25.1µM*,-23.6%,-9.0%[11.6 µM],u
CCOc1ccc(/C=C/c2nc(C#N)c(N3CCN(c4ccccc4)CC3)o2)cc1,x,-19.9%,33.7%,1.0%,x,11.2%
COc1ccc(C2=NS(=O)(=O)N(C)C(C(=O)NCc3ccc(F)cc3)=C2)cc1OC,0.3,-5.8%,6.4%,-3.9%,-2.3%,-12.2%
COc1ccc(/C=N/NC(=O)c2ccc(NC(=O)c3cccc([N+](=O)[O-])c3)cc2)c(C(=O)O)c1OC,u,79.4µM*,70.8µM*,0.0%,-6.3%[11.6 µM],u
Cc1c(Cl)cccc1NC(=O)CNc1cccc(S(=O)(=O)N(C)C)c1,-7.6,-11.3%,79.4µM*,-5.9%,-4.6%,10.8%
SMILES,PI5P4Ka inh,Pol eta inh,Pol beta inh,Pol kappa inh,WRN inhibitor,Pol iota inh
O=c1oc2ccccc2cc1-c1csc(NN=C2CCCC2)n1,3.7,-4.9%,14.9%,-7.1%,7.1%,28.9%
COc1ccc(S(=O)(=O)NCc2cccnc2)cc1NC(=O)c1ccccc1C,-72.9*,u,x,-27.6%,-22.0%,39.8µM*
CCCCn1c(=S)[nH]c2c(=O)n(C)c(=O)n(C)c21,-73.1*,0.7%,x,x,1.9%,x
CCOC(=O)C1=C(C)Nc2nc(=S)[nH]n2C1c1ccc(Cl)cc1 (centres undefined),-60.0*,1.5%,-1.2%,-1.3%,0.6%,-13.3%
COc1cccc(-c2cc(CNC(=O)[C@H]3O[C@@H](n4cnc5c(N)ncnc54)[C@H](O)[C@@H]3O)no2)c1,-27.6,x,x,x,-2.7%,x
COc1ccccc1NS(=O)(=O)c1cccc(C(=O)N/N=C/c2ccc(NC(C)=O)cc2)c1,10.2,-14.9%,u,-26.2%,-9.6%,50.1µM*
O=C1/C(=C\c2ccco2)CCC/C1=C\c1ccco1,u,u,7.08µM*,8.91µM*,15.8µM*,2.82µM*
COc1ccc(N2C(=O)C(CC(=O)Nc3ccccc3)N(Cc3ccccn3)C2=S)cc1 (centres undefined),-10.2,-20.8%,9.3%,-9.0%,-2.6%,128.6%
O=C(O)c1ccccc1NS(=O)(=O)c1cccc(NS(=O)(=O)c2cc(Br)ccc2Br)c1,-25.3,u,x,-8.0%,-34.6%,7.2%
Cc1ccc2c(c1)NC(=O)C(CC(=O)Nc1ccccc1Cl)O2 (centres undefined),x,2.1%,22.8%,6.1%,x,-0.6%
Cc1ccc(/C=C/C(=O)O)cc1S(=O)(=O)N(CCO)CCO,-59.0*,-5.3%,17.7%,6.5%,8.3%,9.3%
Cn1c(SCC(=O)O)nnc1-c1ccc(NC(=O)c2ccc(Cl)c(Cl)c2)cc1,-8.5,-0.4%,-1.6%,-22.9%,-9.9%,12.4%
CCc1sc(C(=O)NCCc2ccc(S(N)(=O)=O)cc2)cc1Br,0.4,-10.0%,-0.7%,0.0%,-2.7%,89.1µM*
COc1ccc(C(=O)Nc2ccc(OCC(=O)N3CCOCC3)cc2)c(OC)c1OC,-2.7,-10.8%,1.6%,-16.4%,-5.5%,133.4%
COc1ccc(-c2cc(-c3cccs3)c(C#N)c(SCC(=O)NCc3ccco3)n2)cc1,0.1,10.0%,12.6µM*,-3.6%,-14.8%,8.0%
Cc1cc(S(=O)(=O)N2CCCC2)ccc1OCC(=O)NCc1ccco1,x,-17.0%,25.1µM*,-3.5%[60.1 µM],-10.8%,u
CCCCNC(=O)C(CC)(ONc1ccccc1C(F)(F)F)c1ccccc1OC (centres undefined),-3.4,-27.2%,x,-3.7%,-3.4%,7.0%
COC(=O)c1cn(CCOc2ccccc2OC)c2ccccc12,0.3,u,-5.5%,-11.5%,-0.9%,-7.4%
O=[N+]([O-])c1c(Nc2ccccc2)ccc2nonc12,3.4,2.8%,-18.6%,-12.1%,-2.4%,13.8%
O=C1NC(Cc2ccccc2)C(=O)N1Cc1ccccc1 (centres undefined),-2.1,-10.9%,x,-5.4%,2.4%,26.1%
